Reference: PubChem BioAssay AID1159580 (chemical genetic matrix, 2015)
The whole screen tested about 5,500 compounds, of which about 2,000 (36%) were called active. Roughly 18% stayed inconclusive and do not appear here. Cut-off read from the data, not from the text of the source: active = normalized growth mostly below about 0.91 (no sharp cut-off); inconclusive = no clear call, values can overlap the other calls; inactive = mostly above about 0.92. The list shows a part of the results.

Test: chemical genetic growth profiling, strain panel (AID 1159580);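 note: tested at 20 µM; growth read once vehicle control cultures reached saturation at 30 °C; 1 = growth at the plate median or of vehicle wells; lower values mean less growth of the strain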
Conditions: growth OD
[1] = S. cerevisiae deletion strains, locus YHR030C, strain SLT2, stronger effect = lower value
[2] = S. cerevisiae deletion strains, locus YAL013W, strain DEP1, stronger effect = lower value
[3] = S. cerevisiae deletion strains, locus YGR078C, strain PAC10, stronger effect = lower value
[4] = S. cerevisiae deletion strains, locus YJR075W, strain HOC1, stronger effect = lower value
[5] = S. cerevisiae deletion strains, locus YPL055C, strain LGE1, stronger effect = lower value
[6] = S. cerevisiae deletion strains, locus YPL241C, strain CIN2, stronger effect = lower value

Measured: normalized growth

CC1(C)C/C(=N/Nc2ccc(C(F)(F)F)cc2)c2cc(C(C)(C)C)c(O)c(O)c2O1
active: S. cerevisiae deletion strains, locus YDL214C, strain PRR2, stronger effect = lower value 0.481 | S. cerevisiae deletion strains, locus YDR477W, strain SNF1, stronger effect = lower value 0.6 | S. cerevisiae deletion strains, locus YER123W, strain YCK3, stronger effect = lower value 0.375 | S. cerevisiae deletion strains, locus YFR019W, strain FAB1, stronger effect = lower value 0.436 | S. cerevisiae deletion strains, locus YGR040W, strain KSS1, stronger effect = lower value 0.635 | S. cerevisiae deletion strains, locus YGR052W, strain FMP48, stronger effect = lower value 0.347 | S. cerevisiae deletion strains, locus YGR092W, strain DBF2, stronger effect = lower value 0.214 | [1] 0.246 | S. cerevisiae deletion strains, locus YHR079C, strain IRE1, stronger effect = lower value 0.29 | S. cerevisiae deletion strains, locus YHR082C, strain KSP1, stronger effect = lower value 0.314 | S. cerevisiae deletion strains, locus YHR205W, strain SCH9, stronger effect = lower value 0.0779 | S. cerevisiae deletion strains, locus YJL095W, strain BCK1, stronger effect = lower value 0.283 | S. cerevisiae deletion strains, locus YJL128C, strain PBS2, stronger effect = lower value 0.129 | S. cerevisiae deletion strains, locus YJR066W, strain TOR1 (second series), stronger effect = lower value 0.355 | S. cerevisiae deletion strains, locus YJR066W, strain TOR1, stronger effect = lower value 0.36 | S. cerevisiae deletion strains, locus YKL048C, strain ELM1, stronger effect = lower value 0.275 | S. cerevisiae deletion strains, locus YKL067W, strain YNK1, stronger effect = lower value 0.532 | S. cerevisiae deletion strains, locus YKL101W, strain HSL1, stronger effect = lower value 0.204 | S. cerevisiae deletion strains, locus YLR113W, strain HOG1, stronger effect = lower value 0.199 | S. cerevisiae deletion strains, locus YLR133W, strain CKI1, stronger effect = lower value 0.419 | S. cerevisiae deletion strains, locus YML070W, strain DAK1, stronger effect = lower value 0.426 | S. cerevisiae deletion strains, locus YMR205C, strain PFK2 (second series), stronger effect = lower value 0.364 | S. cerevisiae deletion strains, locus YNL020C, strain ARK1, stronger effect = lower value 0.375 | S. cerevisiae deletion strains, locus YNL183C, strain NPR1, stronger effect = lower value 0.302 | S. cerevisiae deletion strains, locus YNL307C, strain MCK1 (second series), stronger effect = lower value 0.116 | S. cerevisiae deletion strains, locus YOL136C, strain PFK27, stronger effect = lower value 0.427 | S. cerevisiae deletion strains, locus YOR061W, strain CKA2, stronger effect = lower value 0.243 | S. cerevisiae deletion strains, locus YOR119C, strain RIO1, stronger effect = lower value 0.534 | S. cerevisiae deletion strains, locus YOR231W, strain MKK1, stronger effect = lower value 0.277 | S. cerevisiae deletion strains, locus YPL031C, strain PHO85, stronger effect = lower value 0.576 | S. cerevisiae deletion strains, locus YPL153C, strain RAD53, stronger effect = lower value 0.436 | S. cerevisiae deletion strains, locus YPL204W, strain HRR25, stronger effect = lower value 0.535 | S. cerevisiae deletion strains, locus YPL256C, strain CLN2, stronger effect = lower value 0.243 | S. cerevisiae deletion strains, locus YPR106W, strain ISR1, stronger effect = lower value 0.421 | S. cerevisiae deletion strains, locus YPR111W, strain DBF20, stronger effect = lower value 0.319 | S. cerevisiae deletion strains, strain NNK1, stronger effect = lower value 0.434
inactive: S. cerevisiae deletion strains, locus YAR019C, strain CDC15, stronger effect = lower value 0.989 | S. cerevisiae deletion strains, locus YBL105C, strain PKC1, stronger effect = lower value 0.978 | S. cerevisiae deletion strains, locus YBR135W, strain CKS1, stronger effect = lower value 0.977 | S. cerevisiae deletion strains, locus YBR136W, strain MEC1, stronger effect = lower value 0.978 | S. cerevisiae deletion strains, locus YBR160W, strain CDC28, stronger effect = lower value 0.976 | S. cerevisiae deletion strains, locus YDL017W, strain CDC7, stronger effect = lower value 0.976 | S. cerevisiae deletion strains, locus YDL028C, strain MPS1, stronger effect = lower value 0.96 | S. cerevisiae deletion strains, locus YDL108W, strain KIN28, stronger effect = lower value 0.976 | S. cerevisiae deletion strains, locus YDL132W, strain cdc53, stronger effect = lower value 0.977 | S. cerevisiae deletion strains, locus YDR052C, strain DBF4, stronger effect = lower value 0.975 | S. cerevisiae deletion strains, locus YDR054C, strain cdc34, stronger effect = lower value 0.968 | S. cerevisiae deletion strains, locus YDR226W, strain ADK1, stronger effect = lower value 0.988 | S. cerevisiae deletion strains, locus YER133W, strain GLC7, stronger effect = lower value 0.896 | S. cerevisiae deletion strains, locus YFL009W, strain cdc4, stronger effect = lower value 0.979 | S. cerevisiae deletion strains, locus YFL029C, strain CAK1, stronger effect = lower value 0.978 | S. cerevisiae deletion strains, locus YFR003C, strain YPI1, stronger effect = lower value 0.981 | S. cerevisiae deletion strains, locus YFR028C, strain CDC14, stronger effect = lower value 0.98 | S. cerevisiae deletion strains, locus YIL147C, strain SLN1, stronger effect = lower value 0.975 | S. cerevisiae deletion strains, locus YJL157C, strain FAR1, stronger effect = lower value 0.896 | S. cerevisiae deletion strains, locus YJR016C, strain ILV3, stronger effect = lower value 0.991 | S. cerevisiae deletion strains, locus YKL193C, strain SDS22, stronger effect = lower value 0.973 | S. cerevisiae deletion strains, locus YKL203C, strain TOR2, stronger effect = lower value 0.731 | S. cerevisiae deletion strains, locus YLR403W, strain SFP1, stronger effect = lower value 0.865 | S. cerevisiae deletion strains, locus YMR001C, strain CDC5, stronger effect = lower value 0.98 | S. cerevisiae deletion strains, locus YMR277W, strain FCP1, stronger effect = lower value 0.977 | S. cerevisiae deletion strains, locus YNL006W, strain LST8, stronger effect = lower value 0.975 | S. cerevisiae deletion strains, locus YNL161W, strain CBK1, stronger effect = lower value 0.976 | S. cerevisiae deletion strains, locus YNL207W, strain RIO2, stronger effect = lower value 0.976 | S. cerevisiae deletion strains, locus YNL222W, strain SSU72, stronger effect = lower value 0.995 | S. cerevisiae deletion strains, locus YOL078W, strain AVO1, stronger effect = lower value 0.975 | S. cerevisiae deletion strains, locus YOR329C, strain SCD5, stronger effect = lower value 0.983 | S. cerevisiae deletion strains, locus YPL209C, strain IPL1, stronger effect = lower value 0.983 | S. cerevisiae deletion strains, locus YPR025C, strain CCL1, stronger effect = lower value 0.981 | S. cerevisiae deletion strains, strain TSCII, stronger effect = lower value 0.986

NC(=O)CCSCCC(N)=O
inactive: [2] 0.992 | S. cerevisiae deletion strains, locus YBR229C, strain ROT2, stronger effect = lower value 0.995 | S. cerevisiae deletion strains, locus YDL101C, strain DUN1, stronger effect = lower value 0.996 | S. cerevisiae deletion strains, locus YDL134C, strain PPH21, stronger effect = lower value 1.02 | S. cerevisiae deletion strains, locus YDR150W, strain NUM1, stronger effect = lower value 0.999 | S. cerevisiae deletion strains, locus YEL061C, strain CIN8, stronger effect = lower value 1.01 | [3] 0.988 | [1] 0.972 | S. cerevisiae deletion strains, locus YHR087W, strain rtc3, stronger effect = lower value 1 | S. cerevisiae deletion strains, locus YJR043C, strain POL32, stronger effect = lower value 0.976 | [4] 1 | S. cerevisiae deletion strains, locus YLR039C, strain RIC1, stronger effect = lower value 1.02 | S. cerevisiae deletion strains, locus YLR058C, strain SHM2 (second series), stronger effect = lower value 0.997 | S. cerevisiae deletion strains, locus YLR085C, strain ARP6, stronger effect = lower value 1.06 | S. cerevisiae deletion strains, locus YLR262C, strain YPT6, stronger effect = lower value 1.03 | S. cerevisiae deletion strains, locus YML094W, strain GIM5, stronger effect = lower value 1.01 | S. cerevisiae deletion strains, locus YMR219W, strain ESC1, stronger effect = lower value 1.01 | S. cerevisiae deletion strains, locus YMR263W, strain SAP30, stronger effect = lower value 0.991 | S. cerevisiae deletion strains, locus YMR307W, strain GAS1, stronger effect = lower value 1.09 | S. cerevisiae deletion strains, locus YNL153C, strain GIM3, stronger effect = lower value 0.979 | S. cerevisiae deletion strains, locus YNL298W, strain CLA4 (second series), stronger effect = lower value 0.988 | S. cerevisiae deletion strains, locus YNL322C, strain KRE1, stronger effect = lower value 1.03 | S. cerevisiae deletion strains, locus YNR030W, strain Alg12, stronger effect = lower value 0.981 | [5] 1.02 | [6] 0.995 | S. cerevisiae deletion strains, locus YPR135W, strain CTF4, stronger effect = lower value 0.92 | S. cerevisiae strains, strain wild type, stronger effect = lower value 1.02

NC(=O)CI
inactive: [2] 0.951 | S. cerevisiae deletion strains, locus YAL040C, strain CLN3, stronger effect = lower value 0.968 | S. cerevisiae deletion strains, locus YCL061C, strain MRC1 (second series), stronger effect = lower value 0.98 | S. cerevisiae deletion strains, locus YDR363W, strain ESC2, stronger effect = lower value 0.988 | S. cerevisiae deletion strains, locus YER002W, strain NOP16, stronger effect = lower value 0.949 | S. cerevisiae deletion strains, locus YGR229C, strain SMI1, stronger effect = lower value 0.942 | [4] 0.966 | S. cerevisiae deletion strains, locus YNL175C, strain NOP13, stronger effect = lower value 0.947 | S. cerevisiae deletion strains, locus YNL197C, strain WHI3, stronger effect = lower value 0.936 | S. cerevisiae deletion strains, locus YNL224C, strain SQS1, stronger effect = lower value 0.972 | [5] 0.956 | [6] 0.966
active: [3] 0.907 | S. cerevisiae deletion strains, locus YOR083W, strain WHI5 (second series), stronger effect = lower value 0.792
